Test results: PubChem BioAssay AID588342 (National Center for Advancing Translational Sciences (NCATS), 2011)
Values joined by “and” are separate entries in the source; they are usually repeats but may differ in a detail not shown here. Equal values may be shown once. About 25,000 (6.9%) of roughly 360,000 compounds were called active. About 9% were inconclusive and are not listed. Calls come from the whole dose curve; as a rule, active = well fitted inhibition curve with a large enough effect; inconclusive = small, poorly fitted or top-dose-only effect; inactive = flat fitted curve, though single readings scatter. The list comes from a sample in which actives are over-represented; it also holds similar structures and randomly drawn compounds. Some structures have more than one record in an assay (separate samples or runs), and their calls can disagree.

Target: Luciferin 4-monooxygenase (Photinus pyralis) (UniProt P08659)
Assay: qHTS profiling assay for firefly luciferase inhibitor/activator using purifed enzyme and Km concentrations of substrates (counterscreen for miR-21 project); note: nearly all actives have a fitted effect of over 55% in size;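 for activity change, negative = inhibition: plate controls were vehicle for no effect and reference inhibitor for full effect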
Conditions: purified FLuc, luminescence inhibition; series mostly up to 57.5 µM; activity change, negative = inhibition: at the top concentration
Summary of the method: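 Purified P. pyralis luciferase (10nM final) with 10uM D-luciferin and 10uM ATP (Km levels) in 50mM Tris acetate pH 7.5, 10mM Mg acetate, 0.01% Tween-20, 0.05% BSA; qHTS 6-point titration, ~60 µM downward; luminescence read.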
Potency is the fitted concentration of half-maximal effect.

Chain of Luciferin 4-monooxygenase (Photinus pyralis) (P08659 whole entry, looked up): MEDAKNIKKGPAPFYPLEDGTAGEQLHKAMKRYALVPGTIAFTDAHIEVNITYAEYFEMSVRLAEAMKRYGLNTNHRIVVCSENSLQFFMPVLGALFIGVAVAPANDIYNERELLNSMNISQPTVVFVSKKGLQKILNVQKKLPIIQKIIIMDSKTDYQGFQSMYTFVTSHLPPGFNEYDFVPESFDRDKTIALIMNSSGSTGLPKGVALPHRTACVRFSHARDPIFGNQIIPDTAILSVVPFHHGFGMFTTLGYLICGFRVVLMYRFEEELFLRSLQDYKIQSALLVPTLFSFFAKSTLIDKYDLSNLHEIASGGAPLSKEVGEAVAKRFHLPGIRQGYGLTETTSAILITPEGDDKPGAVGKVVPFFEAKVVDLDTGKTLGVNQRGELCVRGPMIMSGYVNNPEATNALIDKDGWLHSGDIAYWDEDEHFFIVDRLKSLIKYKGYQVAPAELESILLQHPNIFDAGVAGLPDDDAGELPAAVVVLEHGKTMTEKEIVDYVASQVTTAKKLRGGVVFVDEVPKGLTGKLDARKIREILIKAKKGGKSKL

Compound	activity change, negative = inhibition	Potency
CC(=O)Nc1cccc(-c2csc(Nc3cccc(C)n3)n2)c1		2.39 µM (active)
O=C(NCCCO)C(=O)Nc1c2c(nn1-c1ccc(F)cc1)CSC2	-11.4% (inactive)	
O=C(NCCc1ccccc1)c1ccc2c(c1)N(Cc1ccccc1)CCS2	-4.39% (inactive)	
O=C(O)CCn1c(Cc2ccccc2)nc2ccccc21	8.23% (inactive)	
Cc1cc(C)cc(NC(=O)CSc2nc3nccnc3c(=O)n2CCc2c[nH]c3ccccc23)c1	-6.41% (inactive)	
Nc1ccc(-c2nnc(-c3ccc(-c4ccccc4)cc3)o2)cc1		2.69 µM (active)
COC1=C/C(=C/c2c(N)n3nc(CC(=O)N4CCOCC4)sc3nc2=O)C=CC1=O	-7.53% (inactive)	
CN(C)c1ccc(/C=C/C(=O)c2ccc(O)cc2)cc1[N+](=O)[O-]		12 µM (active)
CCN(CC)C(=O)CSc1nc2ccccc2n1CC(=O)N1CCN(c2ccccc2OC)CC1	7.05% (inactive)	
CCCN(C(=O)Cn1ncc2c([nH]c3ccc(C)cc32)c1=O)c1ccccc1C	-6.95% (inactive)	
CC(C)(C)NC(=O)c1cc(NC(=O)c2ccco2)cc(NC(=O)c2ccco2)c1	-18% (inactive)	
Cc1ccc(CSc2nc3[nH]ncc3c(=O)[nH]2)cc1		13.5 µM (active)
CC(=O)N/N=C/c1cc2c(cc1[N+](=O)[O-])OCO2	0.319% (inactive)	
COc1ccc(NC(=S)N2N=CCC2c2ccccc2)cc1 (stereo unspecified)		4.78 µM (active)
COc1ccc(CC(=O)Nc2sc(Cc3ccccc3)c(C)c2C(N)=O)cc1	3.91% (inactive)	
CCN(c1ncnc2c1cnn2-c1ccc(C)cc1)C1CCCCC1		2.13 µM (active)
O=C(Cn1c(COc2ccccc2)nc2ccccc21)Nc1cc(Cl)c(Cl)cc1Cl	0.398% (inactive)	
Cc1ccc(OC(=O)CCC(=O)Nc2ccc(Br)cc2)cc1	5.41% (inactive)	
CCOC(=O)N/N=C/c1cccnc1	6.17% (inactive)	
Cc1ccc(N(NC(=O)C(C)(C)O)C(=O)c2ccccc2)cc1C	6.23% (inactive)	
Cc1cccc2c(=O)n3c(nc12)CCCCC3	-10.5% (inactive)	
O=C(Nc1nnc(C2CC2)s1)c1ccccn1		10.7 µM (active)
COc1cccc(C(=O)Nc2ccc(N3CCN(C(=O)c4ccco4)CC3)cc2)c1	-3% (inactive)	
COc1ccc(OCC(=O)Nc2ccc(NC(=O)c3ccco3)c(C)c2)cc1	-16.6% (inactive)	
COc1cc(C(=O)Nc2ccc(OCc3cc(=O)n4ccc(C)cc4n3)cc2)cc(OC)c1OC	-2.02% (inactive)	
CCOC(=O)c1cnc2c(C)cc(Cl)cc2c1NCCc1ccc(OC)c(OC)c1	-8.82% (inactive)	

Compound	activity change, negative = inhibition	Potency
CN(CC(=O)Nc1ccc(F)cc1)CC(=O)N1CCCCC1	13.3% (inactive)	
O=C(Nc1nnc(S(=O)(=O)N2CCCCCC2)s1)c1cccc(Br)c1		inactive and 26.9 µM (active)
COCCn1c(C)cc(C(=O)CSc2ncnc3sc4c(c23)CCC4)c1C	8.69% [at 2.3 µM] (inactive)	
Cc1cc(C)cc(NC(=O)NC2CCN(CC(=O)Nc3cccc(Cl)c3C)CC2)c1	-0.135% (inactive)	
CC(C)(C)Nc1nc(-c2ccccn2)nc2ccccc12	-1.03% (inactive)	
CCc1ccc(CNC(=O)C2CCCN(c3nc4ccccc4o3)C2)cc1 (stereo unspecified)	3.01% (inactive)	
CCOC(=O)c1cccc(NS(=O)(=O)c2cn(C)c(C)n2)c1	-2.62% (inactive)	
Cc1cc(NC(=O)[C@H](C)NC(=O)c2ccco2)ccc1Br	-6.64% (inactive)	
Cc1ccc2c(c1)C1CN(C)CCC1N2S(=O)(=O)c1cccc(F)c1 (stereo unspecified)	3% (inactive)	
O=C(CSc1oc(-c2ccco2)nc1S(=O)(=O)c1ccccc1)c1ccc(Cl)cc1	-4.3% (inactive)	
O=C(Nc1cccc(Cl)c1)Nc1ccccc1NS(=O)(=O)c1cccs1		16.9 µM (active)
O=C(Nc1ccccc1)c1ccc2c(c1)OCO2		12 µM (active)
O=C(c1cnn(-c2ccc(F)cc2)c1-n1cccc1)N1CCN(c2ccc(F)cc2)CC1	-9.96% (inactive)	
O=C(Nc1ccc2c(c1)OCCO2)c1cnccn1		12 µM (active)
CC(=O)c1cccc(S(=O)(=O)N2CCC(n3nnc4cc(F)ccc43)CC2)c1	1.11% (inactive)	
O=C(NCCc1ccco1)c1nn(Cc2ccccc2)c(=O)c2ccccc12	-3.58% (inactive)	
Cc1ccc(OCCCC(=O)Nc2ccc(N3CCOCC3)cc2)cc1	-2.1% (inactive)	
Cc1noc2ncnc(NCc3ccccc3Cl)c12	-5.3% (inactive)	
CC(C)(C)OC(=O)NCCCCCNC(=O)c1[nH]cnc1C(=O)Nc1nccs1	-0.773% (inactive)	
Cc1nc2ccccc2n1CC(=O)N/N=C/c1cccs1	4.13% (inactive)	
CCN(CCCNC(=O)Cn1ncc2c3ccccc3n(C)c2c1=O)Cc1ccccc1	-13.7% (inactive)	
O=C(Cn1c(=O)n(-c2ccc(F)cc2)c(=O)c2sccc21)Nc1cccc(C(F)(F)F)c1	-6.93% (inactive)	
CC(C)(C)NC(=O)CSc1nnc(NC(=O)CCc2ccccc2)s1	-2.69% (inactive)	
COC(=O)c1ccc(CSc2ccc(S(=O)(=O)N3CCCCC3)cn2)cc1	0.326% (inactive)	
COc1ccc(NC(=O)CCC(=O)Nc2cc(OC)c(NC(=O)c3ccco3)cc2OC)c(OC)c1	-0.211% (inactive)	
